The values below come from PubChem BioAssay (NCATS).

Assay [1] can be described thus: AP1 Signaling Pathway (AID 357; active = well fitted curve in either direction with a large enough effect, not every such curve was filed as active;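 also: ME-180 reporter cells stimulated with EGF at its EC50 level; % is scaled to controls: 0 for no effect and ±100 for the full control effect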). The conditions noted are these: ME-180 AP-1-bla reporter, EGF-induced, beta-lactamase ratio, 5 h. The method, boiled down:
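A ratiometric CCF4 readout (405 nm excitation; 460 and 530 nm emission) quantified AP-1-driven beta-lactamase in ME-180 cells after 5 h with compound and EC50 EGF; AC50 values were derived for activators and inhibitors.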

Assay [2] in a line: NFAT Signaling Pathway (AID 444; active = well fitted curve in either direction with a large enough effect, not every such curve was filed as active;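 also: carbachol stimulus at about its EC50 of 1 µM final; % is scaled to controls: 0 for no effect and ±100 for the full control effect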). Particulars: Jurkat NFAT-bla M1, carbachol, beta-lactamase ratio, 5 h; at 38 µM (top of the series). An outline of the steps: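 Jurkat cells carrying an NFAT-driven β-lactamase reporter and co-transfected muscarinic M1 receptor were treated with compound plus carbachol (1 uM final, an EC50 level) for 5 h at 37 °C. CCF4 loading followed for 1 h at RT; 460/530 nm ratio gave %activity.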

Assay [3] in a line: Stat Signaling Pathway (AID 446; active = well fitted curve in either direction with a large enough effect, not every such curve was filed as active;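 also: ME-180 cervical cancer cells given 40 pM IL-6 alongside compound; SIE-controlled beta-lactamase reporter measured as 460/530 nm FRET emission ratio; % is scaled to controls: 0 for no effect and ±100 for the full control effect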). Particulars: ME-180 (cervical carcinoma) SIE beta-lactamase reporter, IL-6 stimulated, 5 h. An outline of the steps:
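ME-180 SIE-bla cells; overnight plating; cpd + IL-6 40 pM, 5 h, 37 C; LiveBLAzer 2.5 h RT; 460/530 nm emission ratio. Normalized to 300 pM IL-6 and 125 nM JAK inhibitor controls.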

Assay [4] deals with Glucocorticoid receptor (Homo sapiens) (UniProt P04150). Kind of assay: GR-GFP Redistribution (AID 450;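 active = compounds whose dose series gives a full or clear partial fitted curve of increased nuclear translocation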; also: potency is read from the fitted curve at half-maximal effect). Particulars: U2OS GR-GFP nuclear translocation, laser cytometry, 2 h.
Sequence of Glucocorticoid receptor (Homo sapiens) (P04150 whole entry, looked up, the tested form may be a part): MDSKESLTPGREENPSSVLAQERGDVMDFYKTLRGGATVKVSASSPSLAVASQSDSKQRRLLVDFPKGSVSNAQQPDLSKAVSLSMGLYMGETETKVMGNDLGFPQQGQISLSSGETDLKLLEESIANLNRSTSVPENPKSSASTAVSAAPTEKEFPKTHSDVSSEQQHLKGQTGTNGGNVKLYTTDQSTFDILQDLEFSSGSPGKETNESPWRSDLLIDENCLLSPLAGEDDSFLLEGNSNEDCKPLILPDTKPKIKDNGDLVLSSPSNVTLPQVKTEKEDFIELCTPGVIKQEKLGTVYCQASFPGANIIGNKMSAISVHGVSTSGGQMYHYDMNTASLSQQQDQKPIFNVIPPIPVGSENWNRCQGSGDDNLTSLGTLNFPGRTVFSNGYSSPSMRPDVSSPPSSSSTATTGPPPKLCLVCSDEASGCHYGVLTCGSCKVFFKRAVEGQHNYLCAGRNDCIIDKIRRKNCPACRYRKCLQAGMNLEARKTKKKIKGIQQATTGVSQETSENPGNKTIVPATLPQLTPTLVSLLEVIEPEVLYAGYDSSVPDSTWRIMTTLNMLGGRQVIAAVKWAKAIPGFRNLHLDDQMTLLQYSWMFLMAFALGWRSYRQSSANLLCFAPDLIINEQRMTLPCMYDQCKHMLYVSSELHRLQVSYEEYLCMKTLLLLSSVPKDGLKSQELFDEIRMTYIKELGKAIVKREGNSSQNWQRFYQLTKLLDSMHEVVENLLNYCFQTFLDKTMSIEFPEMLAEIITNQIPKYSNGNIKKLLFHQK
Assay [5] has the same target. The assay can be described thus: GR-EFC Redistribution (AID 451; calls by dose curve; also: potency is read from the fitted curve at half-maximal effect). Particulars: CHO-K1 GR-EFC translocation, beta-gal luminescence, 2 h. An outline of the steps: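 CHO-K1 cells stably expressing nuclear-localized β-gal enzyme acceptor and GR fused C-terminally to the enzyme donor fragment; ligand-driven nuclear translocation restores β-gal by complementation. Compounds titrated up to 46 uM final, 2 h at 37 °C; luminescence read.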

Assay [6] concerns the target Mitogen-activated protein kinase 10 (Mus musculus) (UniProt Q61831). The assay can be described thus: JNK3 AlphaScreen Assay (AID 530; active = well fitted curve in either direction with a large enough effect, not every such curve was filed as active;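 also: kinase came from lysate of stimulated human HepG2 cells; signal reports phosphorylation of biotinylated GST-cJun 1-79 at Ser73 with 10 µM ATP; % is scaled to controls: 0 for no effect and ±100 for the full control effect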). An outline of the steps: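 Inhibitors reduce antibody binding to phosphorylated biotin-cJun, lowering AlphaScreen luminescence. Lysates from HepG2 cells pre-activated by IL-1beta plus TNF-alpha supplied JNK3; compounds were titrated.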
(In general: In Alpha technology, singlet oxygen from a donor bead excites a nearby acceptor bead.)

Assay [7] addresses 3',5'-cyclic-AMP phosphodiesterase 4B (Homo sapiens) (UniProt Q07343). Kind of assay: qHTS Assay for Inhibitors of PDE-IV (AID 607; active = well fitted activation curve with a large enough effect in the main read-out, with a control signal flat, not every such curve was filed as active; also: % of control where 0% means no effect). The method, boiled down: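 ACTOne HEK293 cells carry a modified cAMP-gated CNG channel and express endogenous PDE4; plated 1000 cells/well, compounds up to 22.9 uM final. Membrane-potential dye fluorescence (ex 535/em 590) was read; parental cells received 10 uM forskolin + 100 uM RO 20-1724.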

For assay [8], the target named is Guanine nucleotide-binding protein G(i) subunit alpha-1 (Homo sapiens) (UniProt P63096). The assay can be described thus: qHTS Assay for Inhibitors of RGS12 GoLoco Motif Activity (Green Fluorophore) (AID 879).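 Also: 0% = labeled peptide with Gαi1 and full inhibition = labeled peptide alone without protein; negative values mean loss of peptide binding seen as reduced polarization.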 The method, boiled down:
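Fluorescence polarization assay: 50 nM Gαi1 with 10 nM FITC-labeled RGS12 GoLoco peptide in 10 mM Tris pH 7.5, 150 mM NaCl, 0.1 mM GDP, 0.05% NP40, 10 min at room temperature with compound.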

In assay [9] the target is Cytochrome P450 2C9 (Homo sapiens) (UniProt P11712). Kind of assay: qHTS Assay for Inhibitors and Substrates of Cytochrome P450 2C9 (AID 883). Also: % is scaled to controls: 0 for no effect and ±100 for the full control effect; nearly all actives have a fitted effect of over 60% in size. An outline of the steps:
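A luminogenic readout tracked human CYP2C9 (10nM) converting deoxyluciferin (100uM, at KM) in 25mM KPO4 during 60 min at 37C with regenerated NADPH. Values normalized to 57uM sulphaphenazole as complete inhibition.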
(In general: In qHTS, concentration-response curves come from the screen itself.)

Assay [10] concerns the target Cytochrome P450 2D6 (Homo sapiens) (UniProt P10635). The assay can be described thus: qHTS Assay for Inhibitors and Substrates of Cytochrome P450 2D6 (AID 891). Also: potency is read from the fitted curve at half-maximal effect; nearly all actives have a fitted effect of over 60% in size. The method, boiled down: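 Human CYP2D6 (5 nM) with 30 uM Luciferin-ME EGE (at Km) in 100 mM KPO4, compound preincubated 10 min, then NADPH regeneration system for 60 min at room temperature. Luciferin read by luminescence; normalized to 1.43 uM quinidine.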

The target of assay [11] is Pyruvate kinase (Leishmania mexicana) (UniProt Q27686). The assay can be described thus: qHTS Validation Assay for Inhibitors of Leishmania Mexicana Pyruvate Kinase (AID 945).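 Also: 0% = DMSO only neutral control wells.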 The method, boiled down:
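LmPYK E451W 0.2 nM; 0.5 mM PEP, 0.1 mM ADP, 7 mM MgCl2, 50 mM KCl, imidazole pH 7.2, 0.01% Tween 20, 0.05% BSA; 1 h RT; PKLight luminescence; DMSO-normalized.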

The nature of assay [12]: qHTS Assay for Lipid Storage Modulators (AID 1519; calls by dose curve). Particulars: Drosophila S3 cells, BODIPY lipid droplet/cell ratio, laser cytometry, cells loaded with oleic acid. An outline of the steps: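 Cells seeded at 5,000 per well were treated with compounds over a concentration series and loaded with oleic acid (400 uM, as added). Lipid droplet fluorescence (488 nm excitation, 500-530 nm channel) was read by laser-scanning cytometry and normalized to 20 uM Triacsin C.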

The target in assay [13] is DNA dC->dU-editing enzyme APOBEC-3G (Homo sapiens) (UniProt Q9HC16). Kind of assay: qHTS for inhibitors of Vif-A3G interactions: Validation (AID 588379). Also: 0% is about no effect. An outline of the steps: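 HeLa cells stably expressing Vif and A3G-eYFP, 700 cells/well, incubated overnight at 37 deg C, then exposed to compound overnight at 37 deg C. Inhibition of Vif-mediated degradation read as increased yellow fluorescence (Ex 488/Em 500-530) by laser-scanning cytometry.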
Sequence of DNA dC->dU-editing enzyme APOBEC-3G (Homo sapiens) (Q9HC16 whole entry, looked up): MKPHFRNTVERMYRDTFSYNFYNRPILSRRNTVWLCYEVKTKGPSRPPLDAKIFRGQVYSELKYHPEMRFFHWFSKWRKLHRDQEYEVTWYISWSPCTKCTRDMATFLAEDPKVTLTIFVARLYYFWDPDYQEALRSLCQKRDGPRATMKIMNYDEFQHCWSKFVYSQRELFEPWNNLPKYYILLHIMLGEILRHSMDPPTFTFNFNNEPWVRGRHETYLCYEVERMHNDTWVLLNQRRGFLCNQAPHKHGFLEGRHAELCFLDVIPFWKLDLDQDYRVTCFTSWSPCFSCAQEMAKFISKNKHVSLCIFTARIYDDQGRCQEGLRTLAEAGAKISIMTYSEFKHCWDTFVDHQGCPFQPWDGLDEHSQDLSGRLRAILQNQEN

Assay [14] deals with Zika virus NS2B-NS3 protease. The assay can be described thus: Primary screen GU AMC qHTS for Zika virus inhibitors (AID 1347154).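 Also: 0% = no-inhibitor control and -100% = no-enzyme control; nearly all actives have a fitted effect of over 70% in size.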 The method, boiled down:
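Unlinked Zika NS2B hydrophilic domain/NS3 protease domain noncovalent complex (25 nM final) in 10 mM Tris-HCl pH 8.0, 0.01% Tween 20, with AMC peptide substrate. Fluorescence (ex 340, em 450 nm) change over 15 min, room temperature; percent inhibition fitted to 4-parameter Hill equation.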

Assay [15] deals with Cytochrome P450 1A2 (Homo sapiens) (UniProt P05177). The assay can be described thus: p450-cyp1a2 (AID 410; calls by dose curve; also: potency is read from the fitted curve at half-maximal effect;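 as to activity change, negative = inhibition: -100% = full effect of reference inhibitor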). The method, boiled down: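 Luminescent readout of luciferin formed from Luciferin-ME by human CYP1A2; data normalized against complete inhibition by 57 uM furafylline. Enzyme 20nM, substrate 100uM at Km, 100mM KPO4 buffer, 60 min reaction at room temperature.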
Sequence of Cytochrome P450 1A2 (Homo sapiens) (P05177 whole entry, looked up): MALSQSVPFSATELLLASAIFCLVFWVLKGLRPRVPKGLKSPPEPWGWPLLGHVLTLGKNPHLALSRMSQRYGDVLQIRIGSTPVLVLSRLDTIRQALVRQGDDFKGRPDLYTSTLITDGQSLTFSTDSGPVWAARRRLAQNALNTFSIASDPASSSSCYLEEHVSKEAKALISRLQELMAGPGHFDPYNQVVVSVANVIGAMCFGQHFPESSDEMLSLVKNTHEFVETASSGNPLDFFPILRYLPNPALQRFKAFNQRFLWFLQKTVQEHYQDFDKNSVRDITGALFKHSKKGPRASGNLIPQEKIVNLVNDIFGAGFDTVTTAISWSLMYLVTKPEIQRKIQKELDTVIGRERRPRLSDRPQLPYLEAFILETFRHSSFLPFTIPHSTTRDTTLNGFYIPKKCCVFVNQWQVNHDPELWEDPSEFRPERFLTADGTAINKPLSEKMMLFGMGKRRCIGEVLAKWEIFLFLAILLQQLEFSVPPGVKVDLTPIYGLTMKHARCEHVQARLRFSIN
In assay [16] the target is Cytochrome P450 2C19 (Homo sapiens) (UniProt P33261). Kind of assay: qHTS Assay for Inhibitors and Substrates of Cytochrome P450 2C19 (AID 899). Also: % is scaled to controls: 0 for no effect and ±100 for the full control effect; nearly all actives have a fitted effect of over 60% in size. An outline of the steps:
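NADPH-dependent conversion of Luciferin-H EGE (10uM, at KM) by 5nM enzyme in 50mM KPO4, 60 min at 37C following 10 min compound preincubation. Stopped with luciferin detection buffer; luminescence read after 20 min.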

The target of assay [17] is Ubiquitin carboxyl-terminal hydrolase 1 (Homo sapiens) (UniProt O94782). Kind of assay: Inhibitors of USP1/UAF1: Pilot qHTS (AID 504865).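 Also: rhodamine fluorescence freed from ubiquitin-rhodamine substrate followed over time; top concentration of the series differs between compounds; % is scaled to controls: 0 for no effect and ±100 for the full control effect; nearly all actives have a fitted effect of over 35% in size.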 An outline of the steps: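 Deubiquitinase activity followed as kinetic rhodamine fluorescence release from 150 nM Ub-Rho. 1 nM USP1/UAF1 with compound, after 15 min room-temperature preincubation, in HEPES pH 7.8 buffer containing TCEP, EDTA, BSA and Tween-20.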

In assay [18] the target is Cytochrome P450 3A4 (Homo sapiens) (UniProt P08684). Kind of assay: qHTS Assay for Inhibitors and Substrates of Cytochrome P450 3A4 (AID 884). Also: % is scaled to controls: 0 for no effect and ±100 for the full control effect; nearly all actives have a fitted effect of over 50% in size. The method, boiled down: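 20 nM human CYP3A4 with 25 uM Luciferin-PPXE (at KM) in 200 mM KPO4, preincubated 10 min with compound; NADPH regeneration started a 60 min RT reaction. Luciferin detected by luminescence, normalized to 57 uM ketoconazole as full inhibition.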
Sequence of Cytochrome P450 3A4 (Homo sapiens) (P08684 whole entry, looked up): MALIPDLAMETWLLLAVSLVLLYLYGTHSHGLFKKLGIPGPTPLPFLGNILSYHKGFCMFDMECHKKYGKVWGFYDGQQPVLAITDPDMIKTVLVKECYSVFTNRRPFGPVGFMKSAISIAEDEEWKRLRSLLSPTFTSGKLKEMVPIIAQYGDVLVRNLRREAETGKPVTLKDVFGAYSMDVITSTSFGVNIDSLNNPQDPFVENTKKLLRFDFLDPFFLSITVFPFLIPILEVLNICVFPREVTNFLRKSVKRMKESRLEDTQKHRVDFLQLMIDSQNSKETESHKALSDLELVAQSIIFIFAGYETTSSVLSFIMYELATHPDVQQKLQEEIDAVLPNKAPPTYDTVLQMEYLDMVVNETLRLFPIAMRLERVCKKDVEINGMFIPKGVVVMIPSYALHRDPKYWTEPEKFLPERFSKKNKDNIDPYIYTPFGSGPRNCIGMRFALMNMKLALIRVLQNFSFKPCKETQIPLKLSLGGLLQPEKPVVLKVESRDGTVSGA

Setting [19] is: measured here: cell count channel max response.
Setting [20] is: measured here: lipid channel max response.

Each structure is given as a SMILES string. Several values for one entry are separate records, joined by “and”; a condition that tells them apart may be missing. Equal entries are not always repeated. Inconclusive results are not listed. Activity calls are given as the source filed them. Unless noted, calls follow the shape of the dose curve; as a rule, active = well fitted curve in the direction sought with a large enough effect; inconclusive = small, poorly fitted or top-dose-only effect, or another doubt; inactive = no such curve, though single readings can be large; an effect the other way counts as inactive or inconclusive.

Sequence of 3',5'-cyclic-AMP phosphodiesterase 4B (Homo sapiens) (Q07343 whole entry, looked up): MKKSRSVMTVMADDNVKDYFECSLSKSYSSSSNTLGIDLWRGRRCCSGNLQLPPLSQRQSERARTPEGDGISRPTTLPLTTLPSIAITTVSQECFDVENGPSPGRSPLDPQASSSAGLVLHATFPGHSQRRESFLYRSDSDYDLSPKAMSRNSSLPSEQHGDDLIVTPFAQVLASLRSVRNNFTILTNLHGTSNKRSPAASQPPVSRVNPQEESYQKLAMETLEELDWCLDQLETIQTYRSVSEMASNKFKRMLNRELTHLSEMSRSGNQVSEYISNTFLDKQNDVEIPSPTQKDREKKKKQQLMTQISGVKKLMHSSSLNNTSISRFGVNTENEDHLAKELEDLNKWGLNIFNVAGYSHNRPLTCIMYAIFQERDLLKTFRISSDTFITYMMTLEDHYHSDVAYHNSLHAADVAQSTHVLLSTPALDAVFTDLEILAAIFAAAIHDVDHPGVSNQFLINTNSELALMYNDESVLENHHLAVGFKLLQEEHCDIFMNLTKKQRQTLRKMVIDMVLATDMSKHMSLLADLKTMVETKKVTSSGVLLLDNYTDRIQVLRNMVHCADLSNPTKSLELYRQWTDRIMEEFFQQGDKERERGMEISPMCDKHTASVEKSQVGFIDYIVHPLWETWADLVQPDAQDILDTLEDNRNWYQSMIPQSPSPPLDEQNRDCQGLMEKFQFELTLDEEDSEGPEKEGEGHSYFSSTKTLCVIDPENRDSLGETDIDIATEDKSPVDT
Sequence of Cytochrome P450 2C19 (Homo sapiens) (P33261 whole entry, looked up): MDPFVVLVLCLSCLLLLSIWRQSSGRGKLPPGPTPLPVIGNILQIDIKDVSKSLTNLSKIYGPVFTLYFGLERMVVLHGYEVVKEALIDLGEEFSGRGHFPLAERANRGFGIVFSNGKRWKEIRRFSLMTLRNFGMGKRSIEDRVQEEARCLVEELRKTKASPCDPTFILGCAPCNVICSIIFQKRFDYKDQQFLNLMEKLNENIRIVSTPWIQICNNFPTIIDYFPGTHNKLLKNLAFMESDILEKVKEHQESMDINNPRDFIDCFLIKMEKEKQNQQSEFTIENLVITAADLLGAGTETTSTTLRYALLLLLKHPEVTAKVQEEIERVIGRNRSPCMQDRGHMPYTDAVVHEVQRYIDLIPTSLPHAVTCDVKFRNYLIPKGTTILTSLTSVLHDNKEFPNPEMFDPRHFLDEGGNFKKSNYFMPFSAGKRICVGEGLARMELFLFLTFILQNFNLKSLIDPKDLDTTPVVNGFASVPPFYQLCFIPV
Sequence of Pyruvate kinase (Leishmania mexicana) (Q27686 2-499 E452W): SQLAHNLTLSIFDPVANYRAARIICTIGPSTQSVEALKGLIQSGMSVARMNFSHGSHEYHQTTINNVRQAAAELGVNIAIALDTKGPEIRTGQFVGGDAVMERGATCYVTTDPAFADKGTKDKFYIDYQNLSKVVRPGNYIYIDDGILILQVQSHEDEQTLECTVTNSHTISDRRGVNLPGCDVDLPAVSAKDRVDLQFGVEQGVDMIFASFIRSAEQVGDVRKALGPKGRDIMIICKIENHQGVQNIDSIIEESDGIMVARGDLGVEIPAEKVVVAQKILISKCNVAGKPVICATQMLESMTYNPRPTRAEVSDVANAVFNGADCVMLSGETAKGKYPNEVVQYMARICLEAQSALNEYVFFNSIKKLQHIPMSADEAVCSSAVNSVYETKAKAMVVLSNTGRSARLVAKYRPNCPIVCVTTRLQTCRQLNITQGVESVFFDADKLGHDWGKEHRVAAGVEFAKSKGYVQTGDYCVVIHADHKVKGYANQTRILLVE
Sequence of Guanine nucleotide-binding protein G(i) subunit alpha-1 (Homo sapiens) (P63096 whole entry, looked up): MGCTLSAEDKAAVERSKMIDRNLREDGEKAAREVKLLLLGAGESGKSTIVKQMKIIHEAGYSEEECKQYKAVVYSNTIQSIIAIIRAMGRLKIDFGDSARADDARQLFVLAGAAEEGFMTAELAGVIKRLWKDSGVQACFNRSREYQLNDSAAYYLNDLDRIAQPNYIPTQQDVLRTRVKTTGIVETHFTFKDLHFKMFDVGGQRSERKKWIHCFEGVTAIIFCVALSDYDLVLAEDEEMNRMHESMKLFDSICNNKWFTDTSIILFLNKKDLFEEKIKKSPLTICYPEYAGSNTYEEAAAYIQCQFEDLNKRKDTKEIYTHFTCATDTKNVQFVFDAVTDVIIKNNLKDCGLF
Sequence of Cytochrome P450 2C9 (Homo sapiens) (P11712 whole entry, looked up): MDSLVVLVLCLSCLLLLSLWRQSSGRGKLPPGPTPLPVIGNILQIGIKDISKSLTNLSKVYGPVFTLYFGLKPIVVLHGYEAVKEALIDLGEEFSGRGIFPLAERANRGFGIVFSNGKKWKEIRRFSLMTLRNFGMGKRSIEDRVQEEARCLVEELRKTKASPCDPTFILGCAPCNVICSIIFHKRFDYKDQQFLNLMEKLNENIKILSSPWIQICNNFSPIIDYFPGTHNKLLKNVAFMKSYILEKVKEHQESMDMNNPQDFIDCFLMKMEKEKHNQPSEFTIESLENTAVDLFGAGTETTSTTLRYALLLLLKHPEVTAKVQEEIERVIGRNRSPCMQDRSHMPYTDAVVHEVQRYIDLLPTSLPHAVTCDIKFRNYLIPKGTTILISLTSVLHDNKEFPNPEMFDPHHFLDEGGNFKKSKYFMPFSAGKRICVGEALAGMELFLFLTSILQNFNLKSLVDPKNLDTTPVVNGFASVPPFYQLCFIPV

For `CO[C@]1(C2=NCCN2)COc2ccccc2O1`, the activity change, negative = inhibition was -14% (inactive) in assay [1] (at 38 µM (top of the series)), -11% (inactive) in [2] and 1.12% (inactive) in assay [12] (at 57.5 µM (top of the series)). The activity, negative = inhibition in assay [3] (at 38 µM (top of the series)) was 13.6% (inactive). In addition, the figures for the Potency in assay [4], in assay [5] and in [10] were > 46 µM (inactive), > 46 µM (inactive) and 0.794 µM (active), respectively. Further, the Potency result in [6], in [7], in assay [9], in [11], in assay [13] and in assay [14] was “inactive” each time. Moreover, the compound was classed as inactive in assay [8]. Moreover, the max response in assay [12] (setting [19]) was 8.44%; in assay [12] (setting [20]), 10.7%.
As to `NC(N)=Nc1ccc(Cl)cc1`, the Potency result in assay [15], in assay [7], in assay [16], in assay [17], in assay [13] and in assay [14] was “inactive” throughout. Moreover, the Potency in assay [4] and in [5] was > 46 µM (inactive) in each case. Also, in assay [12] (at 57.5 µM (top of the series)), the activity change, negative = inhibition was -3.61% (inactive). For the same compound, the max response in assay [12] (setting [19]) was -0.36%; in assay [12] (setting [20]) it was -4.97%.
Take `Fc1ccc(C(c2ccc(F)cc2)N2CCN(C/C=C\c3ccccc3)CC2)cc1`: the activity change, negative = inhibition in assay [1] (at 17.2 µM (top of the series)) was -7.16% (inactive); in [1] (at 38 µM (top of the series)), 2.24% (inactive); in [12] (at 25.7 µM (top of the series)) it was -8.39% (inactive). Further, the Potency is 15.8 µM (active) in assay [15]; > 46 µM (inactive) and > 20.6 µM (inactive) in assay [4]; > 46 µM (inactive) and > 20.6 µM (inactive) in [5]. The figures for the activity, negative = inhibition in assay [3] (at 17.2 µM (top of the series)) and in assay [3] (at 38 µM (top of the series)) were 10.1% (inactive) and -6.11% (inactive), respectively. The Potency result in assay [6], in assay [7], in [18], in assay [16], in assay [11] and in [14] was “inactive” each time. Moreover, in assay [8], the outcome was inactive. Besides, the max response was -13.5% in assay [12] (setting [19]) and -22.1% in [12] (setting [20]).
